Source: PubChem BioAssay
RGS4-Gao reg = modulates binding of RGS4 to human Galphao | Multiplexed bead flow cytometry; actives lie on both sides | binding response (% of control), % at 10 µM | 220,000 tested, 0.33% active; in the data active means binding response below about 49% or above about 150%; inactive means in between;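 further: fluorescent Galphao activated with aluminum fluoride binding bead-coupled RGS4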
Target sequence (P09471 whole entry, looked up): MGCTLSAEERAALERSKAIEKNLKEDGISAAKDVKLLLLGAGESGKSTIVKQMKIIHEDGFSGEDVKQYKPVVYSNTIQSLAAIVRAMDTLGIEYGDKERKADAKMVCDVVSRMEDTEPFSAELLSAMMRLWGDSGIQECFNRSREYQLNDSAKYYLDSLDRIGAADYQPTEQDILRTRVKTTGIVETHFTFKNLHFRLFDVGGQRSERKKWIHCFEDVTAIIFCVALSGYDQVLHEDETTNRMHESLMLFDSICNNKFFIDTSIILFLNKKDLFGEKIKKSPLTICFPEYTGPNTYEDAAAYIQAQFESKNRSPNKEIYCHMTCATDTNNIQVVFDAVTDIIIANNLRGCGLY
RGS8-Gao = modulates binding of RGS8 to human Galphao; P09471; multiplexed bead flow cytometry; actives lie on both sides; response (percent of control binding), % at 10 µM; 220,000 tested, 0.34% active; AID 1423; in the data active means response below about 60% or above about 140%; inactive means in between;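 further: Galphao activated as the GDP aluminium fluoride complex binding bead-coupled RGS8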
RGS16-Gao = regulators of human RGS16-Galphao interaction; 220,000 tested, 0.38% active; bead-based flow cytometry RGS16-Galphao binding, fluorescence; actives lie on both sides; binding response (% of control), % at 10 µM;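 further: Galphao activated by GDP with aluminum fluoride before binding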
Avidin bead fluor = avidin bead compound fluorescence profile | 220,000 tested, 0.38% active | Avidin beads, compound fluorescence 488/530 nm, flow cytometry; active compounds read high | fluorescence (KMESF) at 10 µM; in the data active means fluorescence above about 47
GSH bead fluor = compound fluoresces at 488/530 nm on GSH beads. AID 1776. 190,000 tested, 0.25% active. fluorescence (KMESF) at 10 µM. GSH beads flow cytometry, compound fluorescence 488/530 nm; active compounds read high; in the data active means fluorescence above about 89;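 further: glutathione beads carrying GST-tagged Bcl family fusion proteins plus one bare bead set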
RGS7-Gao reg = regulators of human RGS7-Galphao interaction; P09471; Multiplexed bead flow cytometry, RGS7-Galphao binding; actives lie on both sides; binding response (% of control), % at 10 µM; 220,000 tested, 0.35% active; in the data active means binding response below about 49% or above about 150%; inconclusive means no clear call, values can overlap the other calls; inactive means in between;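 further: fluorescent Galphao held in activated GDP-AlF4 state binding bead-coupled RGS7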
RGS-Gao = modulates binding between human RGS4 and Galphao. shares compounds with RGS16-Gao. multiplexed bead flow cytometry, RGS–Galpha-o binding. RGS4–Galpha-o binding response, % at 10 µM. 1,600 tested, 99% active;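 further: fluorescently labeled Galpha-o bound to GDP with aluminium fluoride binding biotinylated RGS beads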
Target sequence (P09471 whole entry, looked up): as above
Target sequence (P49798 whole entry, looked up): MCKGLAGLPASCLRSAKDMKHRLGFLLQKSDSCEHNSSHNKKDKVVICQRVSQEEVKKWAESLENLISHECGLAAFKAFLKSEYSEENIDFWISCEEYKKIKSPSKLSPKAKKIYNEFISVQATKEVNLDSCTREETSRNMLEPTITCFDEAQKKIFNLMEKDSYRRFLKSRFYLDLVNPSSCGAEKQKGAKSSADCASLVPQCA
Biotin-avidin = biotin-avidin bead binding disruption counter-screen; streptavidin beads, fluorescein-biotin binding, flow cytometry; inhibition, % at 10 µM; shares compounds with RGS16-Gao; 1,700 tested, under 10 active;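 active means inhibition above 50%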;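 further: median green fluorescence of gated singlet beads compared with DMSO control wells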
RGS8-Gao single = RGS8-Galphao interaction regulation, single point confirmation; AID 1836; bead-based flow cytometry RGS8-Galphao binding, fluorescence; actives lie on both sides; shares compounds with RGS16-Gao; binding response (% of control), % at 10 µM; 1,700 tested, 3% active; in the data active means binding response below about 72% or above about 130%; inactive means in between;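 further: Galphao activated as GDP AlF4 complex before binding bead RGS8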
RGS7-Gao confirm = confirmation of regulators of human RGS7-Galphao interaction. 1,700 tested, 7.8% active. bead-based flow cytometry RGS7-Galphao binding; actives lie on both sides. response (percent of control binding), % at 10 µM. shares compounds with RGS16-Gao; in the data active means response below about 75% or above about 130%; inactive means in between;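 further: fluorescent Galphao activated with GDP and aluminum fluoride binding bead-coupled RGS7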
RGS16-Gao conf = confirmation of regulators of human RGS16-Galphao interaction. 1,700 tested, 4% active. shares compounds with RGS16-Gao. AID 1838. bead-based flow cytometry, RGS16-Galphao binding; actives lie on both sides. response (% of control binding), % at 10 µM; in the data active means response below about 74% or above about 130%; inactive means in between;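 further: Galphao activated as the GDP aluminium fluoride complex binding bead-coupled RGS16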
RGS4-Gao confirm = RGS4-Galphao interaction regulation, single point confirmation; shares compounds with RGS16-Gao; RGS4-Galphao binding, multiplexed bead flow cytometry; actives lie on both sides; binding response (% of control), % at 10 µM; 1,700 tested, 4% active; in the data active means binding response below about 74% or above about 130%; inactive means in between
RGS19-Gao single = confirmation of regulators of human RGS19-Galphao interaction; shares compounds with RGS16-Gao; bead-based flow cytometry RGS19-Galphao binding; actives lie on both sides; response (percent of control binding), % at 10 µM; 1,700 tested, 5% active; AID 1841; in the data active means response below about 50% or above about 160%; inactive means in between
Each line names hits and unclear results; the compound was inactive in the other large screens (follow-up assays come after a bar, where shown); [ ] = remark or other dose. Hits are enriched below; roughly 1.2% of the tested compounds scored in any of these assays. Unless noted, how the calls were made is not given here.

CN(C)c1ccc(/C=C2/NC(=O)NC2=O)cc1	RGS4-Gao reg 549.2[activator], RGS8-Gao 145.3[activator], Avidin bead fluor 113, RGS7-Gao reg 353.7[activator] | Biotin-avidin inactive | RGS8-Gao single inactive | RGS7-Gao confirm inactive | RGS16-Gao conf inactive | RGS4-Gao confirm inactive | RGS19-Gao single inactive
Cc1nc2ccccc2c(=O)n1NC(=O)c1cccnc1Cl	none
CCOC(=O)CN(C(=O)CSc1nnc2c(n1)[nH]c1ccccc12)c1ccccc1	none
C/C(=N/OC(=O)C1CC12CCC2)c1ccc(Br)cc1 (configuration not stated)	none
CCOC(=O)N1CCN(C(=O)C2CCN(C(=O)c3cc(OC)cc(OC)c3)CC2)CC1	RGS16-Gao 205[activator] | RGS-Gao 123 | Biotin-avidin inactive | RGS8-Gao single inactive | RGS7-Gao confirm inactive | RGS16-Gao conf inactive | RGS4-Gao confirm inactive | RGS19-Gao single inactive
CN1CCN(CCP(=O)(c2ccccc2)c2ccccc2)CC1	none (no result: RGS4-Gao reg, RGS8-Gao, RGS16-Gao, Avidin bead fluor, RGS7-Gao reg) | Biotin-avidin inactive | RGS8-Gao single inactive | RGS7-Gao confirm inactive | RGS16-Gao conf inactive | RGS4-Gao confirm inactive | RGS19-Gao single inactive
Cc1ccc(/C=C(\C#N)C(=O)Nc2ccccn2)o1	RGS7-Gao reg inconclusive
CCOC(=O)c1ccc[n+](CC(=O)c2ccccc2)c1	RGS8-Gao 54 | RGS-Gao 115 | Biotin-avidin inactive | RGS8-Gao single inactive | RGS7-Gao confirm inactive | RGS16-Gao conf inactive | RGS4-Gao confirm inactive | RGS19-Gao single inactive
O=C(Nc1ccc2c(c1)N(Cc1ccccc1)C(=O)c1ccccc1S2)NC1CC1	none
O=C(NCC1OCCc2ccccc21)c1ccc(NC(=O)c2ccc(Cl)cc2Cl)cc1 (configuration not stated)	RGS4-Gao reg 315[activator], RGS8-Gao 143[activator], RGS16-Gao 445[activator], Avidin bead fluor 190, RGS7-Gao reg 329[activator] | Biotin-avidin inactive | RGS8-Gao single inactive | RGS7-Gao confirm inactive | RGS16-Gao conf inactive | RGS4-Gao confirm inactive | RGS19-Gao single inactive
O=C1OCC2OC(O)C(O)C(O)C2OC(=O)c2cc(O)c(O)c(O)c2-c2c(O)c(O)c3oc(=O)c4c(c(O)c(O)c5oc(=O)c2c3c54)-c2c1cc(O)c(O)c2O (configuration not stated)	RGS4-Gao reg 48, RGS8-Gao 36, RGS7-Gao reg inconclusive (no result: GSH bead fluor) | Biotin-avidin inactive | RGS8-Gao single 37 | RGS7-Gao confirm 32 | RGS16-Gao conf inactive | RGS4-Gao confirm 47 | RGS19-Gao single inactive
O=S(=O)(Nc1nc2ccccc2nc1NCC1CCCO1)c1cccc(Cl)c1 (configuration not stated)	RGS7-Gao reg inconclusive (no result: GSH bead fluor)
Cn1c(CSc2ncccn2)nnc1SCC(=O)N1CCCC1	none
CSCCC(NC(=O)C1CCCCC1)c1nc2ccccc2[nH]1 (configuration not stated)	none (no result: RGS8-Gao, RGS16-Gao, Avidin bead fluor, GSH bead fluor, RGS7-Gao reg) | Biotin-avidin inactive | RGS8-Gao single inactive | RGS7-Gao confirm inactive | RGS16-Gao conf inactive | RGS4-Gao confirm inactive | RGS19-Gao single inactive
O=C(COC(=O)c1cc[n+]([O-])cc1)NCc1ccccc1Cl	none
COC(=O)CCC(=O)Nc1sc(C)c(C)c1C(N)=O	none (no result: RGS4-Gao reg, RGS8-Gao, RGS16-Gao, Avidin bead fluor, RGS7-Gao reg) | Biotin-avidin inactive | RGS8-Gao single inactive | RGS7-Gao confirm 73 | RGS16-Gao conf 70 | RGS4-Gao confirm 69 | RGS19-Gao single 44
Cc1cc([N+](=O)[O-])nn1CC(=O)NCCCn1ccnc1	Avidin bead fluor 103, RGS7-Gao reg 269[activator] | RGS-Gao 147 | Biotin-avidin inactive | RGS8-Gao single inactive | RGS7-Gao confirm inactive | RGS16-Gao conf inactive | RGS4-Gao confirm inactive | RGS19-Gao single inactive
Cc1c2cnn(-c3ccccc3)c(=O)c2c(C)n1CCCC(=O)NCCN1CCN(C)CC1	RGS7-Gao reg inconclusive (no result: GSH bead fluor)
CC(C)COc1ncnc2c1sc1nc3c(cc12)COC(C)(C)C3	RGS4-Gao reg 224[activator], RGS16-Gao 206[activator], Avidin bead fluor 75, RGS7-Gao reg inconclusive (no result: GSH bead fluor) | Biotin-avidin inactive | RGS8-Gao single inactive | RGS7-Gao confirm inactive | RGS16-Gao conf inactive | RGS4-Gao confirm inactive | RGS19-Gao single inactive
Cn1c(SCC(=O)N/N=C/C=C/c2ccccc2[N+](=O)[O-])nc2ccccc21	none
Cn1c(-n2c(CCCN3C(=O)c4ccccc4C3=O)nc3ccccc3c2=O)nc2ccccc21	RGS4-Gao reg 180[activator], GSH bead fluor 255 | Biotin-avidin inactive | RGS8-Gao single inactive | RGS7-Gao confirm inactive | RGS16-Gao conf inactive | RGS4-Gao confirm inactive | RGS19-Gao single inactive
COC(=O)c1cc(C)sc1NC(=O)c1cccnc1	none (no result: RGS4-Gao reg, RGS8-Gao, RGS16-Gao, Avidin bead fluor, RGS7-Gao reg) | Biotin-avidin inactive | RGS8-Gao single inactive | RGS7-Gao confirm inactive | RGS16-Gao conf inactive | RGS4-Gao confirm inactive | RGS19-Gao single inactive
O=P(CCO)(c1ccccc1)c1ccccc1	RGS7-Gao reg 165.8[activator] | RGS-Gao 104.1 | Biotin-avidin inactive | RGS8-Gao single inactive | RGS7-Gao confirm inactive | RGS16-Gao conf inactive | RGS4-Gao confirm inactive | RGS19-Gao single inactive
Cc1ccc(SCC(=O)Nc2ccc(-c3nc4ccccc4[nH]3)cc2)cc1	none
Cc1ccc(N/C=C(/C#N)c2ccsc2)cc1	none
COc1ccccc1N(Cc1cc(=O)[nH]c2ccccc12)C(=O)c1ccccc1	RGS7-Gao reg inconclusive (no result: GSH bead fluor)
Cc1ccc(S(=O)(=O)Nc2ccccc2/C=N/c2nc3ccccc3n2C)cc1	none (no result: RGS7-Gao reg) | Biotin-avidin inactive | RGS8-Gao single inactive | RGS7-Gao confirm inactive | RGS16-Gao conf inactive | RGS4-Gao confirm inactive | RGS19-Gao single inactive
CC(=O)N1CC=C2C(C#N)=C(N)C(C#N)(C#N)C(CCc3ccccc3)C2C1 (configuration not stated)	none (no result: RGS4-Gao reg, RGS8-Gao, RGS16-Gao, Avidin bead fluor, RGS7-Gao reg) | Biotin-avidin inactive | RGS8-Gao single inactive | RGS7-Gao confirm inactive | RGS16-Gao conf inactive | RGS4-Gao confirm inactive | RGS19-Gao single inactive
